Jurkat autofluor: autofluorescence counter-screen for VLA-4 integrin assays; fluorescence ratio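 (tested at 10 µM compound in the well)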; AID 576; Jurkat cells, compound autofluorescence, flow cytometry; hits give high values; 1 = vehicle-only cell background; 0.61% of 24,000 active;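 active means fluorescence ratio above 2.44, which is 1 plus 3 SD of all ratios; inconclusive means signal too bright to measure linearly, ratio around 10 or more; inactive means fluorescence ratio below 2.44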;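 further: green fluorescence of cells measured with 488 nm excitation and 530 nm emission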
26S disassembly: blocks ATP-dependent breakdown of the yeast 26S proteasome. anti-FLAG beads, GFP-proteasome disassembly, flow cytometry. inhibition of disassembly, % (test concentration not listed). 0.2% of 24,000 active;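 active means inhibition of disassembly above about 33%, limit read from the data; inconclusive means likely self-fluorescent, control bead median signal at least 40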;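 further: plate controls were ATP control with full disassembly for no effect and ATP-gamma-S intact proteasomes for full effect; higher percent means more bead fluorescence retained so stronger block of disassembly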
VLA-4 antagonist: inhibitors of LDV-FITC ligand binding to Mn2+-activated human VLA-4 integrin. 0.2% of 24,000 active. Jurkat cells, LDV-FITC binding with Mn2+, flow cytometry; 100% = Mn2+-driven binding gain fully reversed. inhibition, % at 10 µM (by protocol);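 active means inhibition above 50%; inconclusive means compound itself fluorescent, judged against control cell fluorescence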;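 further: 0% = Mn2+ stimulated cells lacking compound and 100% = ligand binding without Mn2+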
FPRL1 binder: binds the human formylpeptide receptor-like-1 FPRL1; FPRL1-expressing cells, fluorescent ligand binding inhibition, flow cytometry; inhibition, % (no concentration beside the values); 0.3% of 24,000 active;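 further: 0% = buffer alone and 100% = receptor blocker peptide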
FPR ligand: human FPR ligand, with FPRL1 counter-screen | AID 440 | 0.74% of 24,000 active | FPR-expressing cells, fluorescent ligand binding, flow cytometry | P21462 | inhibition, % (test concentration not listed);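 further: 0% = buffer wells and 100% = receptor blocker peptide wells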
Target sequence (P21462 whole entry, looked up): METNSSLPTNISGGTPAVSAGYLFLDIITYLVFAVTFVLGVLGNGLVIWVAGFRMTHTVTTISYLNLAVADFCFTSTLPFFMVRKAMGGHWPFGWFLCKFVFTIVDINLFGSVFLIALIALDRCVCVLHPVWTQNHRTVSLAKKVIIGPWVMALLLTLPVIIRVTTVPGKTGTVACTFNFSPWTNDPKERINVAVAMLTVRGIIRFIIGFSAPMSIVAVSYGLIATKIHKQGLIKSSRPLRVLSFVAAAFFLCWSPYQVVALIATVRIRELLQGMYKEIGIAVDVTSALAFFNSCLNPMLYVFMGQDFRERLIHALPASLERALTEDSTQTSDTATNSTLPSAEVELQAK
VLA-4 agonist: allosterically activates the human VLA-4 integrin; P13612; Jurkat cells, LDV-FITC binding, flow cytometry; 24,000 tested, under 10 active; AID 528; activation, % at 10 µM (by protocol);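 active means fluorescent ligand binding to cells raised by more than 40% of the manganese-induced maximum; inconclusive means compound's own fluorescence above 85% of the ligand control signal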;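 further: 0% = ligand binding without compound and 100% = manganese-stimulated maximal binding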
The depositor's hits bear a star; ? = inconclusive; . = no result given. Shown are actives, neighbours in structure and some others; about 1.9% of the full set was active somewhere. Unless noted, no stated cut-off is given here; in the data, active means inhibition above about 30%; inconclusive means no clear call, values can overlap the other calls; inactive means below that.

SMILES	Jurkat autofluor	26S disassembly	VLA-4 antagonist	FPRL1 binder	FPR ligand	VLA-4 agonist
CC(C)CC1NC(=O)N(CC(=O)N2CCN(S(=O)(=O)c3ccc(Cl)cc3)CC2)C1=O (centres undefined)	1	-1	0	12	-4	-2
CC1=C(C(=O)N2CCc3ccccc32)C2(CCC(C)CC2)OC1=O (centres undefined)	6*	3	?	-25	-26	?
COc1cc(C2C(C(=O)c3ccco3)=C(O)C(=O)N2c2cc(C)on2)cc(Br)c1O (centres undefined)	.	.	.	31*	39*	.
O=C(OC1CCCCC1)c1ccc2c(c1)C1C=CCC1C(C(=O)O)N2 (centres undefined)	3.8*	0	?	6	10	?
O=C(NCCN1CCOCC1)c1nn2c(c1Cl)NC(c1ccccc1)CC2C(F)(F)F (centres undefined)	1	1	-4	2	2	4
CCC(C)(C(=O)NC1CCCC1)N(CC1CCCO1)C(=O)c1ccc2c(c1)OCO2 (centres undefined)	1	0	3	2	37*	3
CCN1C(=O)/C(=C2\SC(=S)N(CCCOC)C2=O)c2ccccc21	.	.	.	33*	23	.
CC(=O)c1c(C)[nH]c(C(=O)N2CCc3ccccc3C2)c1C	1	-2	60*	-2	-7	1
COCCCN1C(=O)C(O)=C(C(C)=O)C1c1ccccn1 (centres undefined)	1	3	2	-3	7	-2
COCC(C)NC(=O)NC1(C(F)(F)F)Oc2ccc(Cl)cc2O1 (centres undefined)	1	-1	-8	2	6	1
CCCN(C(=O)CSc1nnc(-c2ccoc2C)n1N)C1CCS(=O)(=O)C1 (centres undefined)	0.89	0	-12	-2	-1	-7
COc1ccc(OC)c(/C=c2\sc3nc(-c4cccs4)nn3c2=O)c1	4.1*	4	?	-44	-22	?
COc1ccc(C2/C(=C(/O)c3ccccc3)C(=O)C(=O)N2CCO)cc1 (centres undefined)	.	.	.	-2	9	.
COCCN1Cc2cccc(C(=O)NCc3ccc4c(c3)OCO4)c2C1=O	1	-1	5	33*	25	-2
COc1cc(C2C(C(=O)c3ccco3)=C(O)C(=O)N2CCc2ccccc2)ccc1O (centres undefined)	.	.	.	-2	63*	.
O=C(C1=C(O)C(=O)N(c2ncccn2)C1c1ccc(Cl)c(Cl)c1)c1ccco1 (centres undefined)	.	.	.	29	45*	.
CCC(Sc1nc(-c2ccccc2)c(C#N)c(=O)[nH]1)C(=O)Nc1cc(C)on1 (centres undefined)	1.1	0	-6	2	7	-14
CCOC(=O)C1=C(C)Nc2nnnn2C1c1cccc(OC)c1OC (centres undefined)	0.99	-1	-4	6	2	-7
COc1ccc(CCN2CCC(Nc3nc4ccccc4n3Cc3ccc(F)cc3)CC2)cc1	2.6*	1	?	0	-8	?
CCOC(=O)CSc1nc2ccccc2n2cnnc12	7.3*	1	?	-49	?	?
Cc1nc2cc(Cl)c(Cl)cc2nc1C	3.1*	-2	?	-4	-8	?
O=C(NC1CCCCCC1)C1c2ccccc2C(=O)N1Cc1cccnc1 (centres undefined)	1.1	2	0	3	4	-2
Cc1ccc(NC(=O)C2C(=O)N(CCO)C3(C)CC2c2ccccc2O3)cc1 (centres undefined)	0.96	2	19	40*	31*	0
CCCSc1nc(N)c(C#N)c(-c2ccc(C)cc2)c1C#N	1.1	1	-34	3	-3	10
O=C(CN1CCN(Cc2ccccc2)C1=O)NCc1ccc(Cl)cc1	1	0	-11	-6	-9	-7
SMILES	Jurkat autofluor	26S disassembly	VLA-4 antagonist	FPRL1 binder	FPR ligand	VLA-4 agonist
Cc1ccc2oc(=O)c3cc(C(=O)N4CCN(C(=O)c5ccco5)CC4)sc3c2c1	1.1	2	17	-4	1	-5
Cc1ccc(C)c(C(=O)N(Cc2nc(-c3ccc(Cl)cc3)no2)C(C)C)c1	1.1	3	17	-8	-6	-4
COc1cccc(CNC(=O)Cn2cc3c(n2)CCCC3)c1	1.1	-2	-20	30	40*	-1
CC(C)Oc1ccc(C(CC(=O)O)NC(=O)C2CCCCC2)cc1 (centres undefined)	1	0	96*	-1	3	-12
O=C(CCN1C(=O)c2ccncc2C1=O)NCc1ccc(Cl)cc1	0.96	0	1	-4	-2	2
COc1ccc(OC)c(C2C(C(=O)c3cc4ccccc4o3)=C(O)C(=O)N2c2cc(C)on2)c1 (centres undefined)	.	.	.	-2	33*	.
CCOc1ccc(-n2c(=S)sc3c(=O)[nH]c(SCC(=O)NCc4ccco4)nc32)cc1	1.1	1	-17	-4	1	7
CC(C)CNc1nc(Oc2ccc(=O)n(C)n2)nc(N2CCOCC2)n1	0.94	2	-22	-8	-6	12
CCOC(=O)c1c(C)oc2c1c(/C=N/c1ccccn1)c(O)c1ccccc12	8.9*	?	?	.	.	?
Cc1nc2nc[nH]n2c(=O)c1NC(=O)c1c(-c2ccccc2Cl)noc1C	0.97	0	-16	-3	9	6
Cc1nc2ccc(S(=O)(=O)NCC(=O)N3CCc4ccccc43)cc2s1	1	1	2	2	2	2
CC1CCCCN1S(=O)(=O)c1ccc(C(=O)Nc2nnc(-c3ccccc3Cl)o2)cc1 (centres undefined)	1.1	-1	-12	1	4	-2
N#Cc1c(-c2ccco2)cc(C2CC2)nc1SCC(=O)c1ccccc1	2.5*	1	?	0	2	?
Oc1cc(NCc2cccnc2)ccc1-c1nc2ccccc2o1	3*	-4	?	-12	-13	?
COc1ccc(-c2cc(C(F)(F)F)nc(NC3CCCC3)n2)cc1OC	1.1	1	-1	32*	7	1
Clc1ccc(Cn2c(CN3CCCC3)nc3ccccc32)cc1	0.99	1	10	8	4	-8
Cc1cc2oc(C(=O)NC3CCS(=O)(=O)C3)c(C)c2cc1C (centres undefined)	1.1	-2	-19	51*	48*	-5
CCOc1ccccc1NC(=O)C1CCCN(S(=O)(=O)c2c(C)[nH]c(=O)[nH]c2=O)C1 (centres undefined)	0.97	0	6	4	-1	2
CCn1c2ccccc2c2cc(N)ccc21	3.4*	?	?	2	8	?
CCN(C(=O)c1cn(C)c(=O)c2cc(OC)c(OC)cc12)c1cc(C)ccc1C	0.98	1	-13	-7	-2	1
O=C1CCCC(O)=C1C(C#Cc1ccccc1)C1=C(O)CCCC1=O	1.2	0	3	4	47*	-1
